Laboratory results taken from article PMC5540273 (PLoS ONE, 2017).

Key:
Conditions in all cases: concentration: 1 μM, replicates: in singlicate; n = 1
[1] = system: PAK2
[2] = system: PAK3
[3] = system: PAK4
[4] = system: PAK6
[5] = system: PAK7
[6] = system: T1, PCTK1
T1 construct: gene CDK16

[7] = system: T2, PCTK2
T2 construct: gene CDK17

[8] = system: T3, PCTK3
T3 construct: gene CDK18

[9] = system: PDGFRA
[10] = system: PDGFRB
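Note: KINOMEscan kinase panel screen.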

| SMILES | %Inh [1] [%] | %Inh [2] [%] | %Inh [3] [%] | %Inh [4] [%] | %Inh [5] [%] | %Inh [6] [%] | %Inh [7] [%] | %Inh [8] [%] | %Inh [9] [%] | %Inh [10] [%] |
| --- | --- | --- | --- | --- | --- | --- | --- | --- | --- | --- |
| CC(C)(C)c1ccc(C(=O)Nc2cn3cc(-c4ccccc4)ccc3n2)cc1 | 0 | 8 | 1 | 0 | 6 | 0 | 0 | 0 | 41 | 93 |
| O=C1NC(=O)C(c2ccccc2)=C1Nc1cccc(O)c1 [SB-390534] | 16 | 26 | 0 | 0 | 0 | 0 | 6 | 0 | 0 | 0 |
| COc1cccc(-n2cnc3c(N)ncnc32)c1 [SKF-97416] | 53 | 0 | 18 | 18 | 1 | 15 | 0 | 6 | 42 | 4 |
| COc1ccc(Nc2nccc(N3CCC(NS(=O)(=O)c4ccc(NC(C)=O)cc4)C3)n2)cc1 (stereo not shown) [GSK1379729] | 0 | 7 | 0 | 0 | 0 | 0 | 0 | 6 | 23 | 15 |
